For assay [1], the target named is Mitogen-activated protein kinase kinase kinase kinase 4 (Homo sapiens) (UniProt O95819). The following applies: at 1 µM.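 Note: reported figure is an averaged inhibition value.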
Assay [2] addresses Dual specificity mitogen-activated protein kinase kinase 1 (Homo sapiens) (UniProt Q02750). The settings on record: at 0.1 µM.
Assay [3] has the same target. The following applies: at 1 µM.
Assay [4] has as its target Misshapen-like kinase 1 (Homo sapiens) (UniProt Q8N4C8). The settings on record: at 0.1 µM.
For assay [5] the target is unchanged. The following applies: at 1 µM.
The target of assay [6] is T1, Serine/threonine-protein kinase 4 (Homo sapiens) (UniProt Q13043).
T1 sequence (whole entry): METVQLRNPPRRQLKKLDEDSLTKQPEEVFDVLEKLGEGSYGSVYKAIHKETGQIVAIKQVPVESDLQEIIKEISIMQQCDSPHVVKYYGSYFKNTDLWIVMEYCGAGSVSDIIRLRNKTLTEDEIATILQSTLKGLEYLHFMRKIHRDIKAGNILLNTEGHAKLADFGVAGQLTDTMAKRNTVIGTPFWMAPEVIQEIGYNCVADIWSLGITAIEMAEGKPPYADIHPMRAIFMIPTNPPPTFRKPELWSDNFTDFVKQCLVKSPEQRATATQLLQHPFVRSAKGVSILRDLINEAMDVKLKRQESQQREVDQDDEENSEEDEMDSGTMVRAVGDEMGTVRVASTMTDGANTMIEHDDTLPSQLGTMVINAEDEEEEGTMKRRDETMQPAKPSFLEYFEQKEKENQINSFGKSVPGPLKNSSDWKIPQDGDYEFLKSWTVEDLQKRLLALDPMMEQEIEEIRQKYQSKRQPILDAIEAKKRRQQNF
The settings on record: at 0.1 µM.

The target of assay [7] is T1, Serine/threonine-protein kinase 4 (Homo sapiens). The settings on record: at 1 µM.
The target in assay [8] is T2, Serine/threonine-protein kinase 3 (Homo sapiens) (UniProt Q13188).
T2 sequence (whole entry): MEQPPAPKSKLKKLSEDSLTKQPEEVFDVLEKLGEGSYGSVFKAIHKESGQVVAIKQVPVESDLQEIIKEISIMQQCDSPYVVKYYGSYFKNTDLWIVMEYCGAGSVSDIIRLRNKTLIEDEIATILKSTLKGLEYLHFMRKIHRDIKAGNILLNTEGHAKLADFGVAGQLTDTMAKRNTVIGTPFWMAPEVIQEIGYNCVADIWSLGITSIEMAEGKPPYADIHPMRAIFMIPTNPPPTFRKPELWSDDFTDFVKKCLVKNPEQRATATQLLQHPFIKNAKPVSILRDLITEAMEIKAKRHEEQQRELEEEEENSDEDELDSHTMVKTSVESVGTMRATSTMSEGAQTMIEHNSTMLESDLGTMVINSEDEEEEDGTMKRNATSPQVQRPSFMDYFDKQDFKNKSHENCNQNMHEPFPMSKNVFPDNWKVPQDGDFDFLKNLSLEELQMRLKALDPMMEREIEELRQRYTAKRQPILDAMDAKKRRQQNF
The settings on record: at 0.1 µM.

The target in assay [9] is T2, Serine/threonine-protein kinase 3 (Homo sapiens). The settings on record: at 1 µM.
Assay [10] deals with Serine/threonine-protein kinase 26 (Homo sapiens) (UniProt Q9P289). The settings on record: at 0.1 µM.
Sequence of Serine/threonine-protein kinase 26 (Homo sapiens) (Q9P289 2-416 limits assumed): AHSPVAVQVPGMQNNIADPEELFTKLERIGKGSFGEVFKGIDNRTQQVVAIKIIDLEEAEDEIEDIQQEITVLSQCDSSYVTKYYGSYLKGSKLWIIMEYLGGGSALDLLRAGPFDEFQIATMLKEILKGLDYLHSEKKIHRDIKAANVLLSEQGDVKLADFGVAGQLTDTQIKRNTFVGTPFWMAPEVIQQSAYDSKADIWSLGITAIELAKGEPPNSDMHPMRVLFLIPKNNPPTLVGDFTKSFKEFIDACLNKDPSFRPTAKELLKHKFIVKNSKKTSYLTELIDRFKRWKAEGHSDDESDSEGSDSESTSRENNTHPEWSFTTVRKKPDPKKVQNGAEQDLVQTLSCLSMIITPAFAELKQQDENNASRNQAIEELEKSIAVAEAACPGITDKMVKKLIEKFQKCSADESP

SMILES strings stand for the structures.

Sequence of Mitogen-activated protein kinase kinase kinase kinase 4 (Homo sapiens) (O95819 2-1239 limits assumed): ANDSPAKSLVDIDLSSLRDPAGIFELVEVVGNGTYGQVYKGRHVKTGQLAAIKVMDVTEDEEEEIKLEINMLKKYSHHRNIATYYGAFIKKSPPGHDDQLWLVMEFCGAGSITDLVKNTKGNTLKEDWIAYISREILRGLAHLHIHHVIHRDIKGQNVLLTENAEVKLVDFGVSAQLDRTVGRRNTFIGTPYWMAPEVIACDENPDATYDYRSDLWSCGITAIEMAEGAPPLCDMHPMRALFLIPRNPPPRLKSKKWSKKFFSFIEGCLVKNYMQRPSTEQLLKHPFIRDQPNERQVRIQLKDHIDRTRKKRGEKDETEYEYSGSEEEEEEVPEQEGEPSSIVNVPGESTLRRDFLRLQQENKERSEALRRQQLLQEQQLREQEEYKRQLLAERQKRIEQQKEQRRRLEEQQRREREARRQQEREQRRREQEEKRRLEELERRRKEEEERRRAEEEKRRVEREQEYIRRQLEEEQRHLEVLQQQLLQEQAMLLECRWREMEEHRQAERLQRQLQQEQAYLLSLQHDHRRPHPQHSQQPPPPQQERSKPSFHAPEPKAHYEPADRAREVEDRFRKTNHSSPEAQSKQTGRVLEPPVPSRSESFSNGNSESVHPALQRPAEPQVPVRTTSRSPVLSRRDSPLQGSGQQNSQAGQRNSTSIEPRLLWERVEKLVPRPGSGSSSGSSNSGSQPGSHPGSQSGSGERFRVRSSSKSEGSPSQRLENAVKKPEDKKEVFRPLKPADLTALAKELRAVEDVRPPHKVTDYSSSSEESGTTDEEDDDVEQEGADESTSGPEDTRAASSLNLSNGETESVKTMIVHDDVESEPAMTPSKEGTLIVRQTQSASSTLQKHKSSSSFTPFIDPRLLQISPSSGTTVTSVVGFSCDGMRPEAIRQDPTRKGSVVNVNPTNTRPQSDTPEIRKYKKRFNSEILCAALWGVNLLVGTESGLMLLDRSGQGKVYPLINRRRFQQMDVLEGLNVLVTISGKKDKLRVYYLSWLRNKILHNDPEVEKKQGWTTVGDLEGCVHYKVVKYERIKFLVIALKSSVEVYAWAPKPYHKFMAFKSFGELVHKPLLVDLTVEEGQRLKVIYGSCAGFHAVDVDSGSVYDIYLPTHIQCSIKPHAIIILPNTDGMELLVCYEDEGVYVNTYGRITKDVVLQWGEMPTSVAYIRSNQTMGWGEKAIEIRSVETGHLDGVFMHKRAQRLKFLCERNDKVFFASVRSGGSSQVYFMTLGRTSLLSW
Sequence of Dual specificity mitogen-activated protein kinase kinase 1 (Homo sapiens) (Q02750 whole entry): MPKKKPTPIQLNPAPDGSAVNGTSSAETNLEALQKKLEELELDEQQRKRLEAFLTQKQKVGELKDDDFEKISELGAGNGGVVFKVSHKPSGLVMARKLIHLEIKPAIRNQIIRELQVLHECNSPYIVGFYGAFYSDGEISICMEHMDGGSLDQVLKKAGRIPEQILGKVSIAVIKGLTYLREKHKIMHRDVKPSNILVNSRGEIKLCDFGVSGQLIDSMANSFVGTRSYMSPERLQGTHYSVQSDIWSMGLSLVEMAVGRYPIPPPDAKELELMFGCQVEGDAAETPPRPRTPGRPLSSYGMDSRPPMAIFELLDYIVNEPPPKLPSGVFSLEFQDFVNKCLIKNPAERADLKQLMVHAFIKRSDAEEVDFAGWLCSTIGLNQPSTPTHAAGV
Sequence of Misshapen-like kinase 1 (Homo sapiens) (Q8N4C8 whole entry, looked up): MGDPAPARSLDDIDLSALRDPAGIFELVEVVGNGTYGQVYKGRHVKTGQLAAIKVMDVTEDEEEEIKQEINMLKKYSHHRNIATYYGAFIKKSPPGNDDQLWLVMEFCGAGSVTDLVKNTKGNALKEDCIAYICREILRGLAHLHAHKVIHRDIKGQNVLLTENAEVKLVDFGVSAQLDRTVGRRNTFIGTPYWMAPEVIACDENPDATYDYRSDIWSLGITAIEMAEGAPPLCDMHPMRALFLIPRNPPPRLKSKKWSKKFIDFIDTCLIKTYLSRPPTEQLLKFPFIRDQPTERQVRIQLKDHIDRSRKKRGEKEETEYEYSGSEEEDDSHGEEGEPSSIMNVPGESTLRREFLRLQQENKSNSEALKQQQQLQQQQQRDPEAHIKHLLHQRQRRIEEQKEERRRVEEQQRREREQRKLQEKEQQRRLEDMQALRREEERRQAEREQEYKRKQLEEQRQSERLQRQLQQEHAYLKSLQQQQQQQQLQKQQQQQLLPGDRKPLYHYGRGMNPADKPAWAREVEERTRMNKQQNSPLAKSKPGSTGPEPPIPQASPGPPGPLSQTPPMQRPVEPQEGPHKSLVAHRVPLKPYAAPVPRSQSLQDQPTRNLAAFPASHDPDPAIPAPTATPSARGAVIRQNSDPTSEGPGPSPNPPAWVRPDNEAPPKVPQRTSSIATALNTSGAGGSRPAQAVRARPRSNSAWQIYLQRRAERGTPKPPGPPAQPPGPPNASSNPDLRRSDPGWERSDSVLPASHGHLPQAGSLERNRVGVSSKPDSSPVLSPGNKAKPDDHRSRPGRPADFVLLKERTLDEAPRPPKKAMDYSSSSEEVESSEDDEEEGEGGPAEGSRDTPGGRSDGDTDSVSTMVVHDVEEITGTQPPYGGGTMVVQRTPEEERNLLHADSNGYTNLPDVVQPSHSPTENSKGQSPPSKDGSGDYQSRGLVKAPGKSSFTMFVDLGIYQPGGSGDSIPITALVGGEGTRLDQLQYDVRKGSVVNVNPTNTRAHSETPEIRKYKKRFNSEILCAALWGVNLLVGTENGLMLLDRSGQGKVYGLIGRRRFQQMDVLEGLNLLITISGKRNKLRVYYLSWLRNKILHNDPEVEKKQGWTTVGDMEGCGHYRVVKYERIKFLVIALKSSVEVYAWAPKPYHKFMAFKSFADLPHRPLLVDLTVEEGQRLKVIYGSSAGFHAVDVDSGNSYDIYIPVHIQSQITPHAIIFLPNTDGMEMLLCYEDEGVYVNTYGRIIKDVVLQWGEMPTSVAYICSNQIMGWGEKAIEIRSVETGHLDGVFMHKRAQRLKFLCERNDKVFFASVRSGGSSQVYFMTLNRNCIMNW

Regarding `Fc1cccc(COc2ccc(Nc3ncnc4cc(-c5ccc[nH]5)sc34)cc2Cl)c1`, the inhibition in assay [1] was 13.9%; in assay [2] it was 3.99%; in assay [3], 3.24%; in assay [4] it was 6.08%; in assay [5], 12.7%; in assay [6], 0.61%. Besides, the inhibition in assay [7] is 2.35%; in assay [8], 1.18%; in [9], 3.32%; in [10], -0.07%.

As to `COC(=O)Nc1nc2cc(Oc3cccc(NC(=O)Nc4cc(C(F)(F)F)ccc4F)c3)ccc2[nH]1`, the inhibition in [1] was 4.32%; in assay [2] it was 0.59%; in [3], 0.38%; in assay [4] it was 1.15%; in [5], 3.21%; in assay [6] it was -1.6%. In addition, the inhibition in assay [7] is 0.24%; in [8] it was -1.24%; in assay [9], 0.17%; in assay [10] it was 0.73%.

As to `NS(=O)(=O)c1cccc(-c2ccc3c(NC(=O)C4CC4)n[nH]c3c2)c1`, the inhibition was 10% in assay [1]; -1.43% in assay [2]; 2.83% in assay [3]; 1.11% in [4]; 8.09% in assay [5]; -3.97% in assay [6]. The inhibition in [7] was -4.72%; in [8], -3.79%; in [9], -2.35%; in [10], 0%.

For the compound `CC1=C(C(=O)Nc2ccc3[nH]ncc3c2)C(c2ccc3ccccc3c2)CC(=O)N1` (stereo not given), the inhibition came out at 3.73% in assay [1]; 8.09% in assay [2]; 44.4% in assay [3]; 4.56% in assay [4]; 3.98% in [5]; 3.56% in [6]. For the same compound, the inhibition is 12.2% in assay [7], 3.29% in assay [8], 9.79% in [9] and -0.11% in assay [10].

For `Nc1nc(-c2ccccn2)c(-c2ccc3ncccc3n2)s1`, the inhibition worked out at 9.69% in assay [1]; 2.95% in assay [2]; 2.78% in assay [3]; 5.37% in [4]; 7.86% in assay [5]; 5.62% in assay [6]. Besides, the inhibition in assay [7] was 6.85%; in assay [8] it was 5.79%; in assay [9], 6.4%; in assay [10], -2.14%.

Take `CS(=O)(=O)CCN(CC#N)Cc1ccc(-c2ccc3ncnc(Nc4ccc(OCc5cccc(F)c5)c(Cl)c4)c3c2)o1`: the inhibition in assay [1] is 5%; in assay [2], 2.47%; in assay [3], 0.44%; in [4] it was 3.04%; in assay [5], 3.9%; in assay [6], 0.41%. Further, the inhibition is 0.1% in assay [7], 0.67% in assay [8], 1.66% in assay [9] and -1.31% in [10].

`COC(=O)Nc1nc2cc(Oc3ccc(NC(=O)Nc4cccc(C(=O)O)c4)cc3)ccc2[nH]1`: the inhibition in assay [1] amounted to 5.9%; in assay [2] it was 0.36%; in assay [3] it was 0.97%; in assay [4] it was 1.59%; in assay [5], 4.38%; in [6] it was 7.79%. Moreover, the inhibition worked out at 11.2% in assay [7], 7.55% in [8], 10.9% in [9] and 1.75% in [10].

As for `CC(C)=Cc1cccc2c1/C(=N/Nc1ccc(S(N)(=O)=O)cc1)C(=O)N2`, the inhibition amounted to 31.3% in assay [1]; 0.02% in [2]; 2.23% in [3]; 3.63% in assay [4]; 25.1% in assay [5]; 66.6% in [6]. The inhibition worked out at 84.5% in assay [7], 52.6% in assay [8], 82.4% in assay [9] and 4.55% in assay [10].

Regarding `Cc1nnc(-c2ccc(C)c(-c3ccc(C(=O)Nc4cccc(C#N)c4)cc3)c2)o1`, the inhibition in assay [1] amounted to 10.6%; in [2] it was 2.51%; in assay [3] it was 1.55%; in assay [4] it was 4.46%; in assay [5], 9.13%; in assay [6], 1.52%. Besides, the inhibition in assay [7] is 6%; in assay [8] it was 2.65%; in [9] it was 6.4%; in [10], -1.07%.

`O=C1NC(=O)C(c2ccccc2Cl)=C1Nc1cccc(O)c1`: the inhibition worked out at 6.87% in assay [1]; 1.44% in assay [2]; 1.89% in [3]; 3.8% in assay [4]; 5.96% in assay [5]; 7.3% in assay [6]. Besides, the inhibition in [7] was 27.2%; in [8], 7.12%; in [9], 22.5%; in [10] it was -0.62%.

For `CCn1c(-c2nonc2N)nc2c(N3CCCC3)nccc21`, the inhibition in assay [1] was 2.78%; in assay [2] it was -2.28%; in [3], -2.11%; in [4], 0.71%; in assay [5] it was 2.4%; in [6], -1.49%. The inhibition is -1.2% in [7], -2.05% in [8], 0.3% in assay [9] and 0.47% in assay [10].

On to `CCCN1CCC(Oc2cc(Nc3nc(Nc4cccc(F)c4C(N)=O)c4cc[nH]c4n3)c(OC)cc2Cl)CC1`, for which the inhibition in [1] was 3.64%; in assay [2] it was 0.84%; in [3], 20.6%; in assay [4], 1%; in assay [5], 1.71%; in assay [6] it was -0.56%. In addition, the inhibition is 1.54% in assay [7], -0.96% in assay [8], 0.14% in [9] and 1.68% in assay [10].

Consider `COc1cc2c(cc1Nc1nc(N3CCc4ccccc43)c3cc[nH]c3n1)N(C(=O)CN(C)C)CC2`, for which the inhibition is 2.27% in [1]; 1.49% in assay [2]; 2.14% in assay [3]; 3.79% in assay [4]; -0.01% in assay [5]; 5.66% in [6]. Also, the inhibition in [7] is 6.86%; in [8], 6.28%; in [9] it was 5.22%; in assay [10], -0.61%.

For `CC1=C(C(=O)Nc2ccc3[nH]ncc3c2)C(c2ccc(Cl)c(Cl)c2)CC(=O)N1` (stereo not given), the inhibition in assay [1] was 3.96%; in assay [2] it was 4.74%; in [3] it was 30.5%; in [4], 1.68%; in assay [5], 1.98%; in assay [6] it was 1.25%. Moreover, the inhibition is 4.28% in [7], 1.27% in [8], 2.63% in [9] and -1.2% in [10].

As to `c1cnn2ncc(-c3ccnc(Nc4ccc5c(c4)OCCO5)n3)c2c1`, the inhibition in assay [1] is 51.5%; in assay [2] it was 7.35%; in [3] it was 27.8%; in assay [4], 9.95%; in assay [5] it was 40.4%; in [6] it was 7.88%. The inhibition was 19.1% in assay [7], 7.54% in assay [8], 16.1% in [9] and -1.31% in assay [10].

In the case of `O=C1NC(=O)C(N2CCc3ccccc32)=C1c1ccc(Cl)cc1`, the inhibition in [1] came to 9.97%; in assay [2], 5.02%; in [3], 5.22%; in [4], 5.14%; in assay [5] it was 10.3%; in assay [6] it was 6.36%. Also, the inhibition is 7.67% in assay [7], 6.26% in [8], 7.91% in [9] and -1.31% in assay [10].

In the case of `O=C1Nc2ccc(C(=O)c3ccco3)cc2C1=Cc1cc(Cl)c(O)c(Cl)c1`, the inhibition in assay [1] was determined as 75.8%; in assay [2], 2.93%; in assay [3], 9.42%; in assay [4] it was 18.1%; in assay [5], 61.8%; in assay [6] it was 21.7%. Besides, the inhibition is 66.8% in assay [7], 20.4% in [8], 65.3% in assay [9] and 3.9% in [10].

For orientation: inhibition means the relative decrease from the control value, in per cent.

(Values after ChEMBL document CHEMBL1961873, “Compounds: GSK PKIS; Assays: Nanosyn kinase panel” (2012).)
